Source: PubChem BioAssay (NCI)
About 83,000 compounds went through this panel and 20% of them were active in at least one assay; those are over-represented in the sample as a whole.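 Note: values are percent growth. 100 is the growth of untreated cells, values between 100 and 0 indicate rising inhibition; between -100 and 0 indicates cell death.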 Values without a mark were called inactive. Calls of active or inactive are those of the source. The calls were made as follows: active = growth percent below 10; inactive = the rest.

Tested on: MDA-MB-468 breast
Test: NCI-60 one-dose screen, 48 h (100 = growth as untreated, 0 = no growth, -100 = all killed)
Settings: 10 µM unless noted

Going from `COCCCOc1cc(C[C@@H](C[C@H](N)[C@@H](O)C[C@H](C(=O)NCC(C)(C)C(N)=O)C(C)C)C(C)C)ccc1OC` to `COc1cc2cc(Oc3ccc(NC(=O)Nc4ccc(Cl)c(Cl)c4)cc3)c(C)nc2cc1OCCN1CCCCC1`, the growth rises from 101% to 103%.

Compared with `COC1=CC(=O)OC(c2ccc(OC)cc2)C1` (stereo not given), `COc1ccc(-c2cc(-c3cccc(Cl)c3)c(C#N)c(=O)[nH]2)c(OC)c1` is higher in growth: 112% for the first, 113% for the second.

Going from `CCN(CC)CCN1C(=O)c2c(c3c4cccnc4[nH]c3c3ccc4ccccc4c23)C1=O` to `CC(=NNc1ncnc2ccccc12)c1ccc(S(C)(=O)=O)cc1`, the growth rises from 63.3% to 103%.

Compared with `NC(=S)N/N=C/C(=O)O`, `COc1ccc(NC(N)=NCCCOc2ccc(F)cc2)cc1` is higher in growth: 37.7% for the first, 66.2% for the second.

Compared with `CC1=C2[C@@H](CC1)[C@]1(C)O[C@@](C3CC3)(C[C@H]1OC(=O)CO)[C@H]2OC(=O)/C=C/c1ccccc1`, `CCCc1c(C)nc2scc(-c3ccc(Cl)cc3)n2c1=O` is higher in growth: 83% for the first, 97.9% for the second.

First: O=C1C=CC(=O)N1c1cccc(Cl)c1
Second: CS(=O)(=O)c1nccc(-c2c(-c3cccc(O)c3)nc3sccn23)n1
The growth of the first is higher: 86.7% for the first, 60.1% for the second.

With `Cc1ccc(Cn2c(-c3nonc3N)nc3ccccc32)cc1` the growth was 58.8%.

For `Cn1ccnc1C(=O)/C=C/c1ccc(NC(=O)Nc2ccccc2)cc1`, the growth was -45.8% (active).
With `Cc1ccsc1C(NC(=O)c1ccccc1)c1cc(Cl)c2cccnc2c1O` (stereo not given) the growth was 4.52% (active).
